# Results: PubChem BioAssay (NCATS)
# “And” between values parts separate entries of the source, which are not always exact repeats. Equal values may be shown once. Results filed as inconclusive are left out. The source made the active and inactive calls. Unless noted, calls come from the whole dose curve; as a rule, active = well fitted curve in the direction sought with a large enough effect; inconclusive = small, poorly fitted or top-dose-only effect, or another doubt; inactive = no such curve, though single readings can be large; an effect the other way counts as inactive or inconclusive.
# Tests used:
# [1] = Primary qHTS for small molecule stabilizers of the endoplasmic reticulum resident proteome: Secreted ER Calcium Modulated Protein (SERCaMP) assay (AID 1508630); note: % is set by controls: 0 for no effect and ±100 for the full control effect
# How it was run: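 GLuc-SERCaMP-expressing SH-SY5Y cells, pretreated 16 h with compound, are challenged with thapsigargin to empty ER calcium stores; after 4 h, coelenterazine is added directly to the medium and luminescence is imaged.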
# [2] = biological target: Cytochrome P450 2D6 (Homo sapiens) (UniProt P10635); assay: Cytochrome P450 family 2 subfamily D member 6 (CYP2D6) small molecule antagonists: luciferase biochemical (cell-free) qHTS assay (AID 1645840; active = well fitted curve in the direction sought with a large enough effect in the repeat runs; an effect the other way counts as inactive or inconclusive; note: nearly all actives have a fitted effect of over 55% in size; note: potency is the fitted concentration of half-maximal effect; for activity change, negative = inhibition: % is set by controls: 0 for no effect and ±100 for the full control effect)
# How it was run: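 P450-Glo luminescent screen: recombinant CYP2D6 enzyme–proluciferin substrate mix preincubated with compound 10 min at room temperature, then NADPH regeneration added for 1 h at room temperature. Detection reagent added for 20 min; luciferin light read as relative luminescence units.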
# [3] = biological target: Cytochrome P450 2C9 (Homo sapiens) (UniProt P11712); assay: Cytochrome P450 family 2 subfamily C member 9 (CYP2C9) small molecule antagonists: luciferase biochemical (cell-free) qHTS assay (AID 1645842; active = well fitted curve in the direction sought with a large enough effect in the repeat runs; an effect the other way counts as inactive or inconclusive; note: nearly all actives have a fitted effect of over 55% in size; note: potency is the fitted concentration of half-maximal effect; for activity change, negative = inhibition: % is set by controls: 0 for no effect and ±100 for the full control effect)
# How it was run: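 Luminescence, after 20 min with luciferin detection reagent, reflected CYP2C9 turnover during a 1 h NADPH-driven reaction at 37C. Enzyme-substrate mix contained 0.4% bovine serum albumin and was preincubated with compound 10 min at room temperature.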
# [4] = Primary qHTS for inhibitors of nuclear receptor binding SET domain protein 2 (NSD2) in an isogenic RCH-ACV NSD2 p.E1099K mutant (9B) (AID 1645876); note: potency is the fitted concentration of half-maximal effect; nearly all actives have a fitted effect of over 70% in size
# [5] = Primary qHTS for inhibitors of nuclear receptor binding SET domain protein 2 (NSD2) in an RCH-ACV wild type WT cells (2C) (AID 1645877); note: potency is the fitted concentration of half-maximal effect; nearly all actives have a fitted effect of over 70% in size
# [6] = biological target: N-terminal Xaa-Pro-Lys N-methyltransferase 1 (Homo sapiens) (UniProt Q9BV86); assay: Confirmatory qHTS for Inhibitors of N-terminal methyltransferase 1 (NTMT1): MTaseGlo Assay (AID 1645874); note: potency is the fitted concentration of half-maximal effect; nearly all actives have a fitted effect of over 65% in size
# How it was run: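 Preincubation of NTMT1 (125 nM) plus SAM (100 uM) with test compounds lasted 15 min; methylation of 1 uM SPKRIA then proceeded 30 min in the dark at room temperature. Luciferase signal reported SAH produced.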
# [7] = biological target: Catechol O-methyltransferase (Homo sapiens) (UniProt P21964); assay: Confirmatory Screen for Target Class Profiling of Small Molecule Inhibitors of Methyltransferases (AID 1745852; calls by dose curve; note: potency is the fitted concentration of half-maximal effect); settings: MTase-Glo luminescence, SAH detection, recombinant enzyme; measured here: COMT max response; stronger effect = lower value
# [8] = biological target: Guanidinoacetate N-methyltransferase (Homo sapiens) (UniProt Q14353); assay: as above; settings: MTase-Glo luminescence, SAH detection, recombinant enzyme; activity change, negative = inhibition: at 57.3 µM (top of the series) unless noted
# Cytochrome P450 2D6 (Homo sapiens), sequence (P10635 whole entry, looked up): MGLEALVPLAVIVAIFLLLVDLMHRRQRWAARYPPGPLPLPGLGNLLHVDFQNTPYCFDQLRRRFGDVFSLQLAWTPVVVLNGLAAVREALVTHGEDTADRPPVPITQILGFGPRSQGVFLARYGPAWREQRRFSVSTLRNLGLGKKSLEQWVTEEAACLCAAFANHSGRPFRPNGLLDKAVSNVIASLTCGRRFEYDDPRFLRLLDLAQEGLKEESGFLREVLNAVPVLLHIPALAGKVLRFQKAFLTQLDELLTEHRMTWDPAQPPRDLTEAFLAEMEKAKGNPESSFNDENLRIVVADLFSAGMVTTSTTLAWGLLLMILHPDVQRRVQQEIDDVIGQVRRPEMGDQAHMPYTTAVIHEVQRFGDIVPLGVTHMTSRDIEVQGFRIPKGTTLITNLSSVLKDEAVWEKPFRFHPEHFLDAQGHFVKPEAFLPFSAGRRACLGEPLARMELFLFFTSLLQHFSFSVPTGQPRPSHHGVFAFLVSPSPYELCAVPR
# Cytochrome P450 2C9 (Homo sapiens), sequence (P11712 whole entry, looked up): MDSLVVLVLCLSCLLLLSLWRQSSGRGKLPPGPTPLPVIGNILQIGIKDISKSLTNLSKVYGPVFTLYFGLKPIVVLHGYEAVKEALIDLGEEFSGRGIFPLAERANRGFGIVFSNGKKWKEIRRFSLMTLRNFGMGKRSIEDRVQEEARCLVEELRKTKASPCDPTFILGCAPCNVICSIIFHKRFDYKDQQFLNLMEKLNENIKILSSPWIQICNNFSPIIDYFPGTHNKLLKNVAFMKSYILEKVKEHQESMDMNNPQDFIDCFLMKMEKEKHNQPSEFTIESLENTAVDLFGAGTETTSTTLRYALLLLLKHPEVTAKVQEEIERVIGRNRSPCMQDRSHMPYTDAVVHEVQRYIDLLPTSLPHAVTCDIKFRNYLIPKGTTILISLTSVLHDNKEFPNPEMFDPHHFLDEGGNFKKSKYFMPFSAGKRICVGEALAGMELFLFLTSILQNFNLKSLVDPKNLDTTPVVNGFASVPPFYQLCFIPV
# Catechol O-methyltransferase (Homo sapiens), sequence (P21964 whole entry, looked up): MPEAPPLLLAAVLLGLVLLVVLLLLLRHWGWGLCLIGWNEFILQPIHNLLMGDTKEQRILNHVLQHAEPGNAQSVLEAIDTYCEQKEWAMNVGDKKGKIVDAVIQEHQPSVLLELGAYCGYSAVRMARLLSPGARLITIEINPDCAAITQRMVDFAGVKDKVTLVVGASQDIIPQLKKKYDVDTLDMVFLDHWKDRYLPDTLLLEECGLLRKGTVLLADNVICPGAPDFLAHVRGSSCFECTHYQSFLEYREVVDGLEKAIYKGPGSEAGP
# N-terminal Xaa-Pro-Lys N-methyltransferase 1 (Homo sapiens), sequence (Q9BV86 whole entry, looked up): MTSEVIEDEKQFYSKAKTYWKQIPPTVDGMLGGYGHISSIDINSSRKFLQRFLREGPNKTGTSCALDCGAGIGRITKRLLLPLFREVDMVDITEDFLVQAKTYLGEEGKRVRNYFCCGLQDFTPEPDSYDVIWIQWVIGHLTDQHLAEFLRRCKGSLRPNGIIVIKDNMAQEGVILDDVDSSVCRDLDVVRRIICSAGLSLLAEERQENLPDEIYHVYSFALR
Structure (SMILES),Potency [1],Potency [2],Potency [3],Potency [4],Potency [5],Potency [6],activity [7],Potency [8]
c1ccc2c(CCNc3ccc(Nc4ccncc4)cc3)c[nH]c2c1,inactive,477 nM (active),2.68 µM (active),728 nM (active) and 332 nM (active),578 nM (active) and 296 nM (active),–,–,–
CC(C)c1cnn2c(NCc3ccccc3)cc(N[C@@H](CO)[C@H](O)CO)nc12,inactive,inactive,3.79 µM (active),515 nM (active) and 186 nM (active),515 nM (active) and 166 nM (active),–,–,–
CNC(=O)c1cc(Oc2ccc(NC(=O)Nc3cc(C(C)(C)C)nn3-c3ccc4ncccc4c3)c(F)c2)ccn1,inactive,inactive,6.74 µM (active),3.65 µM (active) and 4.17 µM (active),7.28 µM (active) and 5.25 µM (active),–,–,–
C[C@@H](Oc1cc(-c2cnn(C3CCNCC3)c2)cnc1N)c1c(Cl)ccc(F)c1Cl,inactive,21.3 µM (active) and 13.5 µM (active),1.69 µM (active),1.45 µM (active) and 1.83 µM (active) and 1.48 µM (active),1.15 µM (active) and 1.29 µM (active) and 1.05 µM (active),39.8 µM (active),-38.2% and -62.1%,27.1 µM (active)
COc1cc2c(Oc3ccc(-c4cnc(Nc5ccc(F)cc5)n(C)c4=O)cc3F)ccnc2cc1OCCCN1CCOCC1,inactive,inactive,inactive,4.09 µM (active) and 1.48 µM (active),4.59 µM (active) and 2.09 µM (active),–,–,–
